An excerpt weighted towards active compounds, which were near 0.86% of everything screened.
CDC25B CDK2 inh – human CDC25B-CDK2/CyclinA binding inhibition | P30305+P24941 | HTRF CDC25B-CDK2/CyclinA binding, anti-His/anti-Flag; stronger effect = higher value | z-score (test concentration not listed) | 0.72% of 94,000 active | AID 1259370; in the data active = z-score above about 3.2
HIV TAR-Tat – HIV-1 TAR-Tat binding disruption. AID 1259389. z-score (test concentration not listed). 0.6% of 100,000 active. HIV-1 TAR RNA, Tat peptide displacement FRET; stronger effect = higher value; active = z-score of 3 or more in at least 2 runs
The depositor's hits bear a star; . = no result given.

SMILES	CDC25B CDK2 inh	HIV TAR-Tat
COc1ccc(Br)cc1CNc1cc(C)cc(C)c1	-2.1	0.4
COC(=O)CSc1nc2ccccc2nc1Cl	-1.7	1.1
Cc1cccc2c1NC(=O)C2(O)CC(=O)c1ccccc1Br (stereo not drawn)	.	0.32
CCSc1ncc2c(=O)n(CC(=O)NCc3ccc4c(c3)OCO4)cnc2n1	.	13*
CCOC(=O)c1c(NC(C)=O)c2c3c(sc2n1CC(=O)NCc1ccco1)CCCC3	.	14*
Cc1ccc(-c2c(N3CCN(c4ccccn4)CC3)c(=O)c2=O)cc1C	.	1.4
CCCS(=O)(=O)N1CCCc2ccc(NS(=O)(=O)c3cc(F)ccc3F)cc21	.	7.2*
CCNc1sc(S(=O)(=O)CC)nc1S(=O)(=O)c1ccc(Cl)cc1	-1.1	1
O=C(Oc1ccc2c(=O)c(-c3ccc(Cl)cc3)c(C(F)(F)F)oc2c1)N1CCOCC1	-1.2	2
O=C1c2ccccc2-c2onc3c(N4CCOCC4)cc(NCCN4CCCC4)c1c23	-1.8	-5
O=C(O)CN1C(=O)/C(=C\c2ccc(-c3cccc4c3C(=O)c3ccccc3C4=O)o2)SC1=S	10*	.
COCCNc1cc(N2CCN(C(=O)c3ccco3)CC2)c2noc3c2c1C(=O)c1ccccc1-3	0.55	2.8
Cc1nn(C)c(C)c1CNC(=O)CCCn1c(=O)c2cccn2c2ccc(Br)cc21	.	1.3
Cc1nn2c(=O)cc(CSc3ccccc3NC(=O)c3ccco3)nc2s1	.	-0.08
CC1CCCCC1NC(=O)C1(C)Cn2c(cc3occc32)C(=O)N1C1CCCCC1 (stereo not drawn)	.	3
CCOc1ccccc1NC(=O)N1c2ccccc2NC2=C(C(=O)CCC2)C1c1cccs1 (stereo not drawn)	.	21*
O=c1[nH]c2ccc(NCC#Cc3ccccc3)cc2[nH]1	0.12	0.85
O=C(c1ccco1)N1CCN(S(=O)(=O)c2ccccc2)CC1	-0.89	0.56
N#CC1=C2SCN(C3CCCCC3)CN2C(=O)CC1c1ccccc1 (stereo not drawn)	-1.3	2.1
CC(C)CCn1c(SCc2cc(=O)n3cc(Cl)ccc3n2)nc2ccsc2c1=O	-2.3	.
Cc1nnc2sc(SCC(=O)N3CCN(c4ccccc4)CC3)nn2c1=O	.	1.5
CC(/C=N/O)=N\Nc1ccccc1	-1.8	.
COc1ccc(NC(=O)NC(C)c2c(-n3cccc3)sc3c2CCCC3)cc1OC (stereo not drawn)	11*	0.45
N#CC1=C2SCN(Cc3ccccc3)CN2C(=O)CC1c1cccc2ccccc12 (stereo not drawn)	0	-0.85
O=c1[nH]cnc2nn(-c3ccccc3)cc12	1.2	4*
SMILES	CDC25B CDK2 inh	HIV TAR-Tat
CCOC(=O)C1=CS/C(=C2/C(=S)C(C)(C)Nc3cc(C)ccc32)S1	-3.3	1
CCCNC(=O)Cn1ncn2c(cc3sc(C)cc32)c1=O	-2.5	.
NC(=O)CSc1nnc(CSc2ncccn2)n1-c1ccc(Cl)cc1	-1.1	0.23
COc1ccc(C)cc1-n1nnc(-c2nc(-c3ccc4c(c3)OCO4)no2)c1N	.	1
CCc1nn2cc(-c3ccc(C)c(C)c3)nc2s1	-1.4	0.06
CCCOc1ccc(-c2cccc(NS(=O)(=O)c3ccc4c(c3)OCCO4)c2)nn1	.	-0.27
CCOc1ccc(C2CC(=O)N3CN(c4ccc(OCC)cc4)CSC3=C2C#N)cc1 (stereo not drawn)	2.1	0.45
CCOC(=O)C1CCCN1c1ncc(Cl)cc1[N+](=O)[O-] (stereo not drawn)	14*	-9.8
COC(=O)c1c(NC(=O)c2ccccc2C(=O)O)sc2c1CCC2	0.85	1.8
O=C1/C(=C\c2ccc(O)c(O)c2)Oc2c1ccc(O[C@@H]1O[C@H](CO)[C@@H](O)[C@H](O)[C@H]1O)c2O	.	16*
CCOc1ccc(C2CC(=O)N3CN(Cc4cccnc4)CSC3=C2C#N)cc1 (stereo not drawn)	6.8*	-2.2
CCN(CC)c1nc(NCc2ccc(OC)cc2)c2cnn(C)c2n1	.	1.5
Cc1ccc(OCc2cc(=O)n3nc(C)sc3n2)c(C)c1	-1.7	-0.78
COc1ccccc1C1CC(=O)N2CN(Cc3ccccc3)CSC2=C1C#N (stereo not drawn)	5.3*	0.76
Cc1ccccc1OCc1nc2c3cnn(-c4ccccc4Cl)c3ncn2n1	-2.6	1.3
Cc1ccccc1N1CSC2=C(C#N)C(c3ccc(Cl)cc3)CC(=O)N2C1 (stereo not drawn)	2	-2.6
Cc1cccc(-c2nnn3c2nc(NCc2ccco2)c2ccccc23)c1	-1.8	7.8*
CNc1nc(NCc2ccc(Cl)cc2)c2cnn(C)c2n1	.	2
Cc1ccc2ncnc(Nc3ccc(C)c(C)c3)c2c1	-1.8	.
COc1ccc(CN2CSC3=C(C#N)C(c4ccc(OC)cc4)CC(=O)N3C2)cc1 (stereo not drawn)	6.3*	2.3
S=C(Nc1ccc2nc3c4ccccc4c4ccccc4c3nc2c1)NC1CC1	7.1*	.
CC1=C(c2cccc(Br)c2)S(=O)(=O)N=C1N1CCc2ccccc2C1	-10	-1
Cc1ccccc1N1CSC2=C(C#N)C(c3ccc(F)cc3)CC(=O)N2C1 (stereo not drawn)	4.4*	-1.9
Fc1ccccc1Nc1ncc2c(n1)CCN(Cc1cccc(Br)c1)C2	.	1.1
